In PubChem BioAssay (NCI):
Compounds without any hit were thinned out: in the full panel of roughly 83,000, 20% have a hit.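 Treatment: one concentration, 48 hours, 96-well format. Scoring: percent growth, with anything below 10 considered active.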 A number with no mark means an inactive call. The source made the active and inactive calls.

These compounds were tested on UO-31 renal (assay: NCI-60 one-dose screen, 48 h (100 = growth as untreated, 0 = no growth, -100 = all killed)). Conditions: 10 µM unless noted.

Structure (SMILES) | growth
CN1CCN(Cc2ccc(NC(=O)c3cncc(C#Cc4cnc5ccc(N6CCN(C)CC6)nn45)c3)cc2C(F)(F)F)CC1 | 20.1%
O=C(O)c1cn(C2CC2)c2cc(N3CCN(C(=O)CN4C(=O)CSC4=O)CC3)c(F)cc2c1=O | 56.4%
NC/C(=C/F)COc1ccc2nc(NCc3cccnc3)oc2c1 | 62.1%
C=C(C)[C@@H]1CC[C@]2(C(=O)NCCCCCN(CCC#N)CCC#N)CC[C@]3(C)[C@H](CC[C@@H]4[C@@]5(C)CCC(=O)C(C)(C)[C@@H]5CC[C@]43C)[C@@H]12 | 71.6%
CCCCNNC(=O)c1ccc(-c2cccc(F)c2F)cc1 | 3.46% (active)
C#Cc1ccc(C(=O)NCc2ccc(/C=C/C(=O)c3nccn3C)cc2)cc1 | 29.3%
COc1ccc(/C(N)=N/C(N)=N/c2nc3ccccc3s2)cc1 | 57.4%
O=C(CN1CCN(c2cc(=O)[nH]c3ccc(F)cc23)CC1)Nc1ccc(Cl)cc1 | 75.2%
Cc1ccc(-n2cc(/C=C/C(=O)c3ccc(O)cc3)c(-c3ccc(S(C)(=O)=O)cc3)n2)cc1 | 76.4%
O=S(=O)(NCCCNc1nccc(-c2[nH]c(-c3ccccc3)nc2-c2ccc(Cl)c(O)c2)n1)c1cccc(F)c1 | 56.6%
Cc1cc(-c2ccc(Cl)cc2)n(Cc2nnc(SCC(=O)Nc3ccc(S(N)(=O)=O)cc3)n2C2CCCCC2)n1 | 82.3%
Oc1cccc2ccc(-c3nnc(SCc4ccc(O)c5ncccc45)n3-c3ccccc3)nc12 | -22.8% (active)
Cc1ccc(-c2nn(-c3ccccc3)cc2/C=C/C(=O)c2ccc(NC(=O)CCCCCCC(=O)NO)cc2)cc1 | 52.2%
CC(C)(C)c1ccc(C(=O)Nc2sc3c(c2C(N)=O)CCC(O)C3)cc1 (stereo not drawn) | 49.1%
O=C(Nc1ccc2c(ccn2Cc2ccccn2)c1)c1ccnnc1 | 58.8%
CC(C)(C)c1ccc(C(=O)Nc2sc3c(c2C(N)=O)CC/C(=N\O)C3)cc1 | -33.7% (active)
NC(N)=Nc1ccc(Oc2cccc(Nc3ccc(Cl)cc3)c2)cn1 | 39.1%
CCc1cccc(NC(=O)CNc2cc(S(=O)(=O)N(C)C)cc(C)c2C)c1 | 48.5%
COc1ccc(N2C(=O)c3cc(Cl)ccc3NC2SCc2ccccc2)cc1 (stereo not drawn) | 63.8%

Structure (SMILES) | growth
O=C(CN1CCN(c2cc(=O)n(-c3ccccc3)c3ccccc23)CC1)Nc1nc(-c2ccc(Cl)cc2)cs1 | 29.5%
COc1ccc(C2c3sc4c(C)cccc4c3Oc3nc(CC(=O)Nc4ccccc4)[nH]c(=O)c32)cc1 (stereo not drawn) | 46.7%
O=C(/C=C/c1ccc(F)cc1)c1ccc(O)cc1 | 91.9%
Cn1ccnc1C(=O)/C=C/c1ccc(NC(=O)c2c(F)c(F)c(F)c(F)c2F)cc1 | 79.7%
Nc1cc(-c2c[nH]c3ccc(Br)cc23)nc2cc(-c3c[nH]c4ccc(Br)cc34)nn12 | 41.3%
C#CCC#CCN1CCC[C@H]1C(=O)NCC(=O)OC | 98.5%
COc1cc(/C=C/C(=O)c2ccc(NC(=O)CSc3nnc(-c4ccc(-c5nc6ccc(Cl)cc6[nH]5)cc4)o3)cc2)cc(OC)c1OC | 86%
Oc1cccc2ccc(-c3nnc(SCc4ccc(O)c5ncccc45)o3)nc12 | -6.85% (active)
NS(=O)(=O)c1ccc(Nc2nc(SCc3ccccc3)nc3ccccc23)cc1 | 46.9%
O=C1[C@@H]2Cc3c([nH]c4ccccc34)[C@H](c3c(Cl)cccc3Cl)N2C(=O)CN1C1CCN(CC2CCCCC2)CC1 | 69.7%
NS(=O)(=O)c1ccc(Nc2nc(N/N=C/c3c[nH]c4ccccc34)nc(Nc3ccccc3)n2)cc1 | 49.2%
N#Cc1c(-c2cccs2)cc(-c2cnccn2)nc1SCC(=O)Nc1ccc(Br)cc1 | 58.4%
COc1ccc(Cn2cc3c(c2-c2cc(OC)c(OC)c(OC)c2)CCc2c(CN4CCOCC4)noc2-3)cc1 | 39.5%
C=CCn1c(SCC(=O)Nc2ccc(C(=O)/C=C/c3ccc(C)cc3)cc2)nnc1-c1c[nH]c2ccccc12 | 54.2%
COc1ccccc1C(=O)Nc1cccc2c1C(=O)C(=O)C=C2 | 59.2%
COc1cc(-c2nn(C(C)(C)C)cc2-c2ccnc(NCCCNS(=O)(=O)c3ccc(Cl)cc3)n2)ccc1Cl | 32.7%
CCc1cccc2c3c(sc12)C(c1ccc(Cl)cc1)C(C#N)=C(/N=C/c1ccc(Cl)cc1)O3 (stereo not drawn) | 39.9%
C=C(C=O)[C@@H]1CC[C@]2(COC(C)=O)CC[C@]3(C)C(CC[C@@H]4[C@@]5(C)CC[C@H](OC(C)=O)C(C)(C)[C@@H]5CC[C@]43C)[C@@H]12 (stereo partly drawn) | -94% (active)
COc1ccccc1N1CCN(C2=CC(=O)C(C)=C(C)C2=O)CC1 | 93.7%
